BAZ2B inh: inhibitors of human BAZ2B bromodomain | Q9UIF8 | AlphaScreen BAZ2B-H3K14Ac peptide displacement | Potency, µM (top dose mostly 114 µM), without a hit: top-dose activity change, negative = inhibition, hits mostly inhibitors | 4.4% of 360,000 active | AID 504333; note: % is set by controls: 0 for no effect and ±100 for the full control effect; nearly all actives have a fitted effect of over 60% in size
Target sequence (Q9UIF8 whole entry, looked up): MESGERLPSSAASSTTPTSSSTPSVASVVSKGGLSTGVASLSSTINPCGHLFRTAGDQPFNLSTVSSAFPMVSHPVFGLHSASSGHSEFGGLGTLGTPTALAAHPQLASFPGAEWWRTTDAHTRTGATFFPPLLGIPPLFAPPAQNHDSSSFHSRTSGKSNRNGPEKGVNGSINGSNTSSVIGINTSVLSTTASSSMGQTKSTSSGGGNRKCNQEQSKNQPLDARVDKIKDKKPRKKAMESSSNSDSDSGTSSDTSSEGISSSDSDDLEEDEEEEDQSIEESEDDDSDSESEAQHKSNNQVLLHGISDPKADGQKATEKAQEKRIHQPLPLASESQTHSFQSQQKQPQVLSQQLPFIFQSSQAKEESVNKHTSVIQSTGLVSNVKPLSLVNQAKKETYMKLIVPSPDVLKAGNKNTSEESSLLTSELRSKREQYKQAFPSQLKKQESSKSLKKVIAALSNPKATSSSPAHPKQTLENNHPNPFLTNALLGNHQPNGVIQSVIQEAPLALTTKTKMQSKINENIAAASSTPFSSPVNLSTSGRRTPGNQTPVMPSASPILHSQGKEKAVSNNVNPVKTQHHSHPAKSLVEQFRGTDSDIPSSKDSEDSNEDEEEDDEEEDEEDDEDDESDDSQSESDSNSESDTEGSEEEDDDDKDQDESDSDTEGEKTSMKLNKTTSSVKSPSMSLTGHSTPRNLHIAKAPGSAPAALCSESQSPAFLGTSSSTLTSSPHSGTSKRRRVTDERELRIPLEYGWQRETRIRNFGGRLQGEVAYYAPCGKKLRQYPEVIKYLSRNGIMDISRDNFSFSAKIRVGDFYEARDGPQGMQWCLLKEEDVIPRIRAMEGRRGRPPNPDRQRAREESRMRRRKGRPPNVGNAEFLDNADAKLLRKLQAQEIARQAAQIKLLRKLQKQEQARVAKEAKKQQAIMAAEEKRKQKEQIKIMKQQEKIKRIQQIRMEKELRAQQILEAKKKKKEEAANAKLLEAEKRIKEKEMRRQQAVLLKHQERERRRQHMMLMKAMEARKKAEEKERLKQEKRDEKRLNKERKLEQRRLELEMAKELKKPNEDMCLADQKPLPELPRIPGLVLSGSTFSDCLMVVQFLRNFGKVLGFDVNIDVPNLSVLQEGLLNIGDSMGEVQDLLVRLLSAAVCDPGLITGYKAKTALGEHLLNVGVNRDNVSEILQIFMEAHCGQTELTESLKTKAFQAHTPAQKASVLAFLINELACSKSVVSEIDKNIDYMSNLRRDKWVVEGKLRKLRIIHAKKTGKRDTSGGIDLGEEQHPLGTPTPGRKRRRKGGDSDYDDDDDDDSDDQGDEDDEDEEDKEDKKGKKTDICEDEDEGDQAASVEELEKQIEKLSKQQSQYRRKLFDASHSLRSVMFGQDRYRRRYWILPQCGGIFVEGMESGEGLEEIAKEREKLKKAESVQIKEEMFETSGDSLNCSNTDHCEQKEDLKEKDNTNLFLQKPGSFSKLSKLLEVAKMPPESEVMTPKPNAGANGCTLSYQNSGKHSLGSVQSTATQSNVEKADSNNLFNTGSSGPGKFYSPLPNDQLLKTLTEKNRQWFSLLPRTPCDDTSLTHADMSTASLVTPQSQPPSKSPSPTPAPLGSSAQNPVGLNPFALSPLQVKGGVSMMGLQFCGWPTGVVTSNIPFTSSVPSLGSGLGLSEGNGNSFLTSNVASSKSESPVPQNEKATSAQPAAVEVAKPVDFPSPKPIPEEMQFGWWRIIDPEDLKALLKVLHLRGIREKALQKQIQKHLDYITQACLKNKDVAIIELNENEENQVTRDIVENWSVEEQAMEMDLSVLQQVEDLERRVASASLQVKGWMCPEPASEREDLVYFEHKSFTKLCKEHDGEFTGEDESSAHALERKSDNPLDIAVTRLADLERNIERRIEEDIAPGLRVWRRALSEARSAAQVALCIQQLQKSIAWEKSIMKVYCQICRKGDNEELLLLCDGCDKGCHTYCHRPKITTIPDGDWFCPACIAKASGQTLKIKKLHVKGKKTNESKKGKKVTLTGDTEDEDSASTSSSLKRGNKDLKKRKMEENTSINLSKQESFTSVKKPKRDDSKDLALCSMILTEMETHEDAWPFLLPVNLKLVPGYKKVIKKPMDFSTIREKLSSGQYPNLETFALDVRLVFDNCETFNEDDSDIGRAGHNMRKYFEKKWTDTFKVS
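Protein-peptide AlphaScreen: BAZ2B 50 nM, b-H3K14Ac 50 nM, 1x PBS pH 7.4 + 0.01% Tween-20. Preincubation 30 min RT; cpd 30 min RT (top 110 uM); beads 20 min RT, light-protected.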
L3MBTL1 block: L3MBTL1 (human) inhibition; Q9Y468; AlphaScreen L3MBTL1–H3K9me1 peptide binding; Potency, µM (titrated, usually from 57.1 µM), without a hit: at the top dose activity, negative = inhibition, hits mostly inhibitors; 0.66% of 230,000 active; AID 485360; note: % is set by controls: 0 for no effect and ±100 for the full control effect; nearly all actives have a fitted effect of over 60% in size
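L3MBTL1 50 nM + b-AHA-H3(1-15)K9me1 75 nM, 30 min RT; compound added, 30 min RT; streptavidin donor/Ni-chelate acceptor beads 10 ug/mL each final, 30 min RT dark; AlphaScreen read.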
JMJD2A Tudor: inhibitors of human JMJD2A Tudor domain | Potency, µM (highest dose often 114 µM), without a hit: top-dose activity change, negative = inhibition, most hits filed as inhibitors | O75164 | AlphaScreen JMJD2A-Tudor / H3K4me3 peptide binding | 4.4% of 390,000 active; note: % is set by controls: 0 for no effect and ±100 for the full control effect; nearly all actives have a fitted effect of over 50% in size
HP1b binding inh: HP1-beta chromodomain-methylated histone interaction inhibition. P83916. AlphaScreen HP1-beta / biotin-H3K9me3 peptide binding. Potency, µM (top dose mostly 114 µM), inactives show at the highest dose activity change, negative = inhibition, hits mostly inhibitors. 0.56% of 390,000 active; note: nearly all actives have a fitted effect of over 70% in size
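HP1-beta protein (50 nM final) preincubated 30 min at room temperature with biotinylated H3(1-18)K9me3 peptide (50 nM) in PBS pH 7.4, 0.01% Tween-20, then compound added for 30 min. AlphaScreen streptavidin donor/nickel chelate acceptor beads (10 ug/mL final), 30 min dark, luminescence read.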
G9a inh: inhibitors of human histone lysine methyltransferase G9a | Potency, µM (doses to about 102 µM), for the others: at the top dose activity, negative = inhibition, most hits filed as inhibitors | Q96KQ7 | G9a H3K9 monomethylation, AlphaScreen, 2 h | 8.8% of 350,000 active | AID 504332; note: % is set by controls: 0 for no effect and ±100 for the full control effect; nearly all actives have a fitted effect of over 75% in size
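G9a (20 nM) preincubated 15 min RT with compounds, then 500 nM biotinylated H3K9 peptide and 20 uM SAM added; 2 h RT reaction. Monomethyl-H3K9 product detected by AlphaScreen with anti-H3K9me1 antibody, streptavidin donor and anti-rabbit IgG acceptor beads.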
Sfp PPTase inh: blocks B. subtilis Sfp PPTase activity. Potency, µM, inactives show largest response in the series, negative = inhibition, usual class: inhibitors. 3.5% of 310,000 active. AID 1490. Biochemical Sfp PPTase activity, qHTS. Q9F4F7;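 note: the enzyme is Sfp with the accession as filed and its product quenches rhodamine fluorescence; 0% = enzyme reaction without inhibitor and -100% = no enzyme wells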
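After 15 min at room temperature with compound, 15 nM Sfp received 5 uM rhodamine-CoA plus 12.5 uM BHQ-2-ybbR (50 mM Hepes pH 7.6, 10 mM MgCl2). Rate came from the fluorescence difference over 30 min, ex 525/em 598 nm.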
An asterisk follows results filed as active; ? = inconclusive; / = not tested or not shown; [ ] = dose if it differs, or a comment. Sampled rows, rich in hits. Any-hit rate of the full collection: about 12%. Calls come from the whole dose curve; as a rule, active = well fitted curve in the direction sought with a large enough effect; inconclusive = small, poorly fitted or top-dose-only effect, or another doubt; inactive = no such curve, though single readings can be large; an effect the other way counts as inactive or inconclusive. Potency is the fitted concentration of half-maximal effect.

SMILES | BAZ2B inh | L3MBTL1 block | JMJD2A Tudor | HP1b binding inh | G9a inh | Sfp PPTase inh
O=C(Cc1ccc(Cl)c(Cl)c1)Nc1ccc2[nH]c(=O)[nH]c2c1 | -3% | 3% | -18% | -7% | 8% | 23%
Oc1ccc(-c2nc3ccccn3c2Nc2ccc3c(c2)OCCO3)cc1 | 40µM* | / | 50µM* | -37% | 13µM* | /
COc1ccc(C2/C(=C(/O)c3ccccc3)C(=O)C(=O)N2CCO)cc1 (stereo not given) | 8% | 5% | -24% | 11% | 45µM* | 13%
CCCCC(=O)NC(c1ccco1)c1cc(Cl)c2cccnc2c1O (stereo not given) | -13% | -6% | -14%[11.4 µM] | 31% | / | 3%
CC1CCCN(CCCOc2ccc([N+](=O)[O-])cc2)C1 (stereo not given) | ? | -7% | 22µM* | -25% | 8.9µM* | -11%
COc1ccc(C)cc1NC(=O)NC1CCN(Cc2ccccc2)CC1 | 5% | -8% | -25% | 6% | 14µM* | 1%
O=C(NNc1ccc(F)cc1F)c1c(F)cccc1Cl | -2% | 4% | -14% | -4% | -2% | 8%
Cc1sc2nc3ccc(NCc4ccco4)nn3c(=O)c2c1C | -7% | 5% | -32% | 73% | 18µM* | 32µM*
O=C1c2ccccc2-c2onc3ccc(NCCCn4ccnc4)c1c23 | 14µM* | / | 50µM* | ? | -26%[12.7 µM] | -1%
CCOC(=O)c1c(NC(=O)COc2ccc(CC)cc2)sc2c1CCCC2 | 12% | / | 14% | 43% | -3%[59 µM] | /
COc1ccc(NC(C)=O)cc1S(=O)(=O)Nc1ccc(OCc2ccccc2)cc1 | ? | / | ? | -6% | 45µM* | -12%
Cn1cc(CN2CCc3c([nH]c4ccccc34)C2C2CCCCC2)cn1 (stereo not given) | 45µM* | -6% | -17%[57.1 µM] | 8% | 45µM* | ?
CCN1CCN(c2cc3c(cc2F)c(=O)c(C(=O)O)cn3C2CC2)CC1 | ? | -4% | 1% | 35% | 32µM* | 15%
Cn1c(=O)c2c(ncn2CC(=O)N/N=C/C=C/c2ccccc2)n(C)c1=O | -1% | 0% | 40µM* | 16% | ? | 5%
C=CCn1c(CCC(O)COCCCCC)n[nH]c1=S (stereo not given) | -20% | 1% | 20µM* | -14% | 28µM* | ?
Cc1nc2ccc(NC(=O)c3ccc(Cl)nc3)cc2s1 | -21% | / | 8% | 44% | ? | 11%
O=C(O)CCc1ccc(-c2ccc(Cl)cc2)n1Cc1ccco1 | 50µM* | / | ? | 6% | ? | -14%
COc1ccc(S(=O)(=O)Nc2ccc3c(c2)OCO3)cc1 | -10% | -6% | -15% | 19% | 2%[59 µM] | -4%
COc1ccc(C(=O)Nc2ccc3nc(C)sc3c2)cc1OC | -26% | / | -27% | -2% | -5%[59 µM] | 16%
Cc1cc(/C=N/n2cnnc2)c(C)n1-c1ccc(Cl)cc1 | -39% | -13% | -30% | -9% | 14µM* | -9%
c1ccc(CN(Cc2ccccc2)Cc2nnc(-c3cc4ccccc4[nH]3)o2)cc1 | / | / | -13% | / | / | /
Cc1ccsc1/C=N/NC(=O)c1cc(-c2ccncc2)nc2ccccc12 | -6% | -3% | -36% | 0% | 5%[59 µM] | -5%
O=C(CCCN1C(=O)/C(=C/c2cccc(Br)c2)SC1=S)Nc1ccccn1 | ? | -10% | ? | 8.9µM* | ? | 5%
Cc1cnc(NC(=O)/C=C/c2ccc(Br)o2)s1 | -2% | 4% | -25% | 19% | / | -27%
COC(=O)c1scc(C)c1NC(=O)/C=C/C(=O)O | -4% | 5% | 11% | 38% | 1.8µM* | 13µM*
Nc1nc(SCc2ccccc2)ns1 | 5% | -18%[11.4 µM] | 79µM* | ? | 4µM* | ?
COC(=O)COc1ccc(S(=O)(=O)N2CCCCC2)cc1[N+](=O)[O-] | -10% | 6% | -12% | 0% | 1% | 8%

Screening results as filed in PubChem.
